Reference: the supplement of paper PMC6555819

Test system: VDR:RXRa (NR concentration 270 nM, RXRa partner concentration 90 nM)
Assay: PBM binding z-score (relative to random genomic background probes); higher = stronger binding; sequences stand for … in GC…GCGATTGACAGCGTAGAATGAAGG
Procedure: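 Protein-binding microarray (Agilent 4x180K custom design, double-stranded 60-nt probes: 5' GC cap, 34-nt variable region, 24-nt constant primer region; full probe sequence given). Purified or IVT nuclear receptor:RXRα heterodimers (3:1 NR:RXRα, mostly 270:90 nM) or homodimers were incubated for 1 h in PBS with 2% milk and no ligand, then detected with Alexa488 antibodies. Fluorescence from o1-orientation probes (~5 replicates averaged) was converted to z-scores against 500 random hg19 background probes. Variable regions are seed direct-repeat (DR0–DR5) sites, all their single-nucleotide variants and half-site ablations.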

Sequence | PBM binding z-score
CCTACTGGGCTAAAAAGGTCATTGATGCCGATAA | 4.33
AATACAGGGTCATCGTAGACCAGAGTACGCACAG | 5.04
TCTCGGAGGACACGAAGGTCAGAGGTTTCCAGAG | 2.59
ATTCCAAGGTGATCGTGAGGTCGTTGATACTAAC | 3.31
TGAATGAGGTTATAAGATCAGGCAACGTTGCAAA | 0.915
GCTAGTTGGTCAGTAAAAGGTCCCACACCGGTCG | -0.352
CAAACTTGGTCACCGGAAGGTCAAAGTCCGCATG | 3.88
ATATGTAGGGTATCGGGTCATTCAGTTTGCGCAT | 5.05
ATCGAAAGGTCGTGAGTTGAGTATACAGAAAGGC | 3.51
GTACCAAGGTGAATAGGGCGTTGATGAGTAGGCG | -0.176
GCACCAAGGTGAATAGGTCGTTGATGAGTAGGCG | 0.503
ACTTACGGATCAACGAGGTTATAGCACGCGTATA | 4.59
CCTCGAAGGACAACAGGAGGTCAGAGCTGCCAGA | 1.73
CCTCGGAGGACTACAGGAGGTCAGAGCTGCCAGA | 1.26
AGTACGAGGGCACGCTGAGTTGATAGCAGAGTAG | 2.29
ACTCGGAGGACAAAGGTCAAAGCTACGCCAGTGA | 4.8
AATACAGGGTCATCGTAGGCCAGAGGACGCACAG | 5.19
TAGCCTAGGTCATGCAGGCCAGTATAGTGTCGGC | 3.25
CAAACTAGGTCACAGGAAGGTCAAAGTCCGCATG | 5.74
CCTGCTAGGTCAACGGTCAGCTAAAGCAGCTCGC | 1.58

Sequence | PBM binding z-score
TCATATAGGTAAATGGTAGGTGAAAGTCCGATCT | 1.16
CCTGCTAGGTCCATGGTCAGCTAAAGCAGCTCGC | -0.591
CCTTACGGGTCACTCCAGGTTACAGCATCGGAGT | 3.95
CTCGAAAGGTCGTTCTCAGGTGAGTATACCAAAC | 3.95
CCGACTGGGGCAGAAGGTTACCATAAGCCAGCCC | -0.302
TGACCAAGGTGAGCTGAGGTCGTTGATCCAACTC | 3.9
AGAATGAGGTTACCAAAGATCAGGAAAACGCTTG | 1.35
TCTCGGAGGACAGGAAAGGTCAGAGCTCGACATC | 2.7
TCTTATAGATCAAAGGTTAAGAAAGCCGAAGCCT | 2.27
GCGACTGGAGCATCAGCAGGTTACCATAACTTAA | -0.345
TAGCCTAGGTCCTGCGGGCCAGTATAGTGTCGGC | -1.05
AGAACGAGCGCACGCTGAGTTGATAGCAGAGTAG | -0.801
GCAGACAGGTTAAACGCAGGTAACTCAGGGTGGC | 0.135
AATACAGGGTCACTAGGCGAGAGTAGGTACGAAT | 4.12
CGTCCAAGGTCAATGCTAGGACAGTGAAAGCATT | 3.83
CCTACTGGGCTAAAGGTCATTGATTCCAATGCTC | 4.38
CCTAGCAGGCCAATCTGGTTCACTCAAGGCTTGA | 0.38
ACTCGGAGGACAAAGGGCAGAGCTACGCCAGTGA | -0.214
TAGCCTAGGTCATTCAGGGGACAGTATAGAAAGC | 3.56
TTACCAAGGTGAGCTGAGGTCGTGGATCCAACTC | 3.37
